Screening results deposited in PubChem BioAssay by National Center for Advancing Translational Sciences (NCATS).
USP1 inh: USP1/UAF1 (human) deubiquitinase inhibition. O94782. 390,000 compounds, 0.23% hits. Potency, µM (titrated, usually from 57.1 µM), for inactives: at the top dose activity change, negative = inhibition, most hits filed as inhibitors. recombinant USP1/UAF1, Ub-Rhodamine cleavage fluorescence; note: potency is the fitted concentration of half-maximal effect; nearly all actives have a fitted effect of over 60% in size
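High-throughput fluorogenic screen: 1nM USP1/UAF1 complex, Ub-Rho substrate 150nM final, 50mM HEPES pH 7.8 with 0.5mM EDTA, 0.1 mg/ml BSA, 1mM TCEP and 0.01% Tween-20.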
Tau fluor cs: counter-screen for tau fibril formation inhibitors. 280,000 compounds, 0.93% hits. Potency, µM (highest dose often 57.7 µM), inactives show top-dose activity change, negative = decrease. tau K18 P301L Alexa594 fluorescence, heparin fibrillization; note: potency is the fitted concentration of half-maximal effect; nearly all actives have a fitted effect of over 55% in size
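Human K18 P301L tau (15 uM unlabeled plus 0.24 uM Alexa 594-labeled, final) in 100 mM sodium acetate pH 7 was mixed with compound and 20 uM heparin and incubated 6 hr at 37 C.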
Tau FP inhib: tau fibrillization inhibition (FP); 280,000 compounds, 0.39% hits; K18 P301L tau heparin fibrillization, Alexa594 FP, 6 h; Potency, µM (top dose mostly 57.7 µM), without a hit: at the highest dose activity, negative = inhibition, usual class: inhibitors; P10636; AID 1468; note: potency is the fitted concentration of half-maximal effect; nearly all actives have a fitted effect of over 55% in size
Target sequence (P10636 561-689 P618L limits assumed): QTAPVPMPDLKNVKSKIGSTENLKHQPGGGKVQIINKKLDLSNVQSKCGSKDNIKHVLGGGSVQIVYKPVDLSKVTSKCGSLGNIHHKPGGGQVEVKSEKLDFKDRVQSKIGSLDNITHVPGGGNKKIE
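FP of Alexa 594-tau after heparin (20 uM) induction. Substrate: human K18 P301L, 15 uM unlabeled, 0.24 uM labeled. Buffer 100 mM sodium acetate pH 7. 6 hr, 37 C.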
Coupling enz: inhibits coupling enzyme system, counter-screen for aldolase hits | coupling enzyme system counterscreen, AmpLite Red fluorescence | activity change, negative = inhibition, % at 58.2 µM, hits read low | 290,000 compounds, 0.67% hits; in the data active = activity change below about -30%
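Final compound at 57.5 uM, incubated 10 min at RT with coupling enzyme reagent (glyceraldehyde-3-phosphate), then 20 min with substrate and AmpLite Red detection. Fluorescence read at 525/598 nm; tests interference with the coupling assay, not aldolase inhibition.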
Tau fibril ThT: inhibitors of human tau fibril formation, thioflavin T binding | P10636 | recombinant tau K18 P301L (four-repeat tau fragment), heparin-induced fibrillization, ThT fluorescence | 270,000 compounds, 2.1% hits | Potency, µM (series often up to 57.4 µM), for the others: at the top dose activity, negative = inhibition, most hits filed as inhibitors; note: potency is the fitted concentration of half-maximal effect; nearly all actives have a fitted effect of over 55% in size
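Aggregation was driven by heparin (20 uM final) acting on recombinant tau […] bearing P301L in 100 mM sodium acetate pH 7; fibrils were detected with Thioflavin T.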
* hit, by the source's call; ? = inconclusive; . = not tested or not shown; ! = not confirmed by another sample; [ ] = remark or other dose. Sampled rows, rich in hits. Any-hit rate of the full collection: about 2.3%. Unless noted, calls come from the whole dose curve; as a rule, active = well fitted curve in the direction sought with a large enough effect; inconclusive = small, poorly fitted or top-dose-only effect, or another doubt; inactive = no such curve, though single readings can be large; an effect the other way counts as inactive or inconclusive. % is set by controls: 0 for no effect and ±100 for the full control effect.

SMILES | USP1 inh | Tau fluor cs | Tau FP inhib | Coupling enz | Tau fibril ThT
COc1cc(/C=C2\CC/C(=C\c3cc(OC)c(OC)c(OC)c3)C2=O)cc(OC)c1OC | ? | 3% | -5% | -2 | -17%
O=C(/C=C/c1ccc(Cl)cc1)N1CCC(c2nc3ccccc3o2)CC1 | -8% | -10% | -2% | . | -18%
O=C(O)c1ccc(N=Nc2c(O)[nH]c3cc(Cl)ccc23)cc1 | -18% | -8% | 6% | 5 | 4µM*
COc1ccccc1C(=O)NC(=S)/C=C1/N(C)c2ccccc2C1(C)C | -11% | 2% | 4% | 3 | 2%
N=C1/C(=C/c2cccn2Cc2ccc(F)cc2)C(=O)N=C2SC=CN12 | -20% | -20% | -12% | -2 | 0%
N=c1n(CCN2CCOCC2)c2ccccc2n1CC(=O)c1cccc([N+](=O)[O-])c1 | -8% | . | . | -11 | .
COc1cccc(CNC(=O)COC(=O)c2ccc(-c3ccc(O)cc3)cc2)c1 | -25% | . | . | . | .
COc1cccc(C(=O)/C=C/c2ccc(N3CCCCC3)c([N+](=O)[O-])c2)c1 | -14% | ? | -3% | -7 | 7.9µM*
COc1ccc(-c2ccc(NS(=O)(=O)c3cc(C)c(C)cc3C)cc2)nn1 | -24% | ? | ? | . | -13%
CCC(=O)N1c2ccccc2CC1C(=O)NCc1ccc(N(C)C)cc1 (centres undefined) | 1% | 2% | 1% | . | -1%
O=C(c1cccs1)N1CCCc2cc(NS(=O)(=O)c3ccc(F)cc3)ccc21 | 1% | -9% | -8% | . | 10%
CCOC(=O)C1=C(CSc2nc3c(cc2C#N)CN(C)CC3)OC(N)=C(C#N)C1c1ccc(F)cc1 (centres undefined) | -21% | ? | ? | -8 | 16µM*
CC1=NN(c2nc(-c3ccc(C)cc3)cs2)C(=O)C1N=Nc1ccc2ccccc2c1 (centres undefined) | -24% | -23% | -9% | 4 | 1.4µM*
CN(C)/C=C(\C=N\OCc1ccc(Cl)cc1Cl)C(=O)Nc1ccc(Cl)c(Cl)c1 | . | 16µM*[quencher] | -7% | 3 | ?
CCCCCC(=O)Nc1nc(C)c(-c2csc(Nc3ccccc3OCC)n2)s1 | -42% | ? | 10% | -6 | ?
COc1ccc(CN2CCNC(=O)C2CC(=O)NC2CC(C)(C)CC(C)(C)C2)cc1OC (centres undefined) | -22% | . | . | . | .
CCN(CC)CCNC(=O)c1[nH]c2ccc(OCc3ccccc3)cc2c1C | -7% | 20µM*[quencher] | 7% | 0 | -12%
COc1cc(/C=N/Nc2nncn2N)ccc1OCc1c(C)no[n+]1[O-] | ? | -19% | ? | -38* | ?
O=C1Nc2ccc(Br)cc2C12OCCO2 | 7% | . | . | . | .
CCc1cc(C(=O)OCC(=O)N2CCC(c3ccccc3)=N2)sc1C | -26% | . | . | . | .
COC(=O)N1C(c2ccccc2)=Cc2ccccc2C1CC(C)=O (centres undefined) | . | 7%[11.6 µM] | 1%[11.6 µM] | 0 | 9%[11.5 µM]
COCCNC(=O)Nc1ccc2nc(-c3cccs3)c(-c3cccs3)nc2c1 | -4% | 16µM*[quencher] | 16µM* | 0 | ?
C=COCCn1c(=N)n(CCC)c2ccccc21 | -16% | ? | 28µM* | 2 | -4%
CCOc1cc(/C=C2\C(=O)N(c3nc(-c4ccc(Br)cc4)cs3)N=C2c2ccccc2)ccc1O | ? | ? | ? | 2 | 11µM*
CN1C2C=C3C(C#N)=C(N)C(C#N)(C#N)[C@H](c4c(F)cccc4F)[C@H]3C1CC2 (some centres undefined) | 0% | -19% | ? | . | 14µM*
SMILES | USP1 inh | Tau fluor cs | Tau FP inhib | Coupling enz | Tau fibril ThT
CCCCN(CCCNC(=O)c1cc(Nc2ccc(OC)c(OC)c2)nc2ccccc12)Cc1ccccc1 | -16% | 13µM*[quencher] | 15% | . | ?
COC1=C(N)C(=O)c2nc(-c3nc(C(=O)O)c(C)c(-c4ccc(OC)c(OC)c4O)c3N)ccc2C1=O | 11µM* | ? | ? | -64* | 16µM*
CC(C)NC(=O)CC1Nc2c3ccccc3nc(=S)n2C1=O (centres undefined) | 3% | -3% | -8% | -35* | 0%
O=C(Nc1ccccc1Cl)[C@H](CSCc1ccccc1)N1Cc2ccccc2C1=O | ? | -29% | -2% | . | -14%
Cc1ccccc1NC(=O)Nc1ccc2nc(N3CCN(C)CC3)cc(C)c2c1 | -16% | 14µM*[quencher] | ? | . | ?
Cc1cc(C)cc(NC2=C(c3ccccc3)C(=O)c3ccccc32)c1 | -28% | 7.9µM*[quencher] | 4% | . | ?
O=C(CS(=O)c1ccccc1[N+](=O)[O-])Oc1ccc(Br)cc1 (centres undefined) | -8% | ? | ? | 0 | ?
O=C(COc1ccc(OCc2ccccc2)cc1)NN=C1CCCC1 | -16% | -4% | 10% | 1 | ?
CC(C)ON(C(C(=O)NO)C(C)C)S(=O)(=O)c1ccc(-c2ccccc2)cc1 (centres undefined) | . | . | . | 2 | .
COc1ccc(-n2nc3cc(C)c(N)c(Br)c3n2)cc1 | -19% | ? | ? | -50* | 14µM*
COc1ccc(OC)c(C2CC(=O)NC(SC)=C2C#N)c1 (centres undefined) | -27% | -8% | -10% | 2 | -11%
O=[N+]([O-])c1cc(Cl)ccc1NCCNS(=O)(=O)c1ccccc1 | -2% | ? | 4% | -1 | 13µM*
CC(=O)N[C@@H](C(=O)O)C(C)(C)SN=O | . | -20% | ? | 3 | 28µM*
COC(=O)c1ccc(OS(=O)(=O)c2ccc(NC(C)=O)cc2)cc1 | -3% | -11% | -10% | 7 | 0%
CN(CC(=O)Nc1ccc(F)cc1)C(=O)C1CCCC1 | -11% | . | . | . | .
